Laboratory results reported in PubChem BioAssay AID932 (The Scripps Research Institute Molecular Screening Center, 2007).
About 5,100 (2.5%) of roughly 200,000 compounds were called active. This excerpt belongs to a sample that is enriched for actives. A number with no mark means an inactive call.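 How the source made its calls: active means activation above the screen-wide mean activation plus 3 SD (cut at about 130% in these data); inactive means the rest.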

Test: STAT1 signaling activators, primary screen, cell-based, HTS, luciferase reporter (AID 932);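 further: raw ratio to IFN-gamma control signal so 100% means no change and 0% no light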
Details: NIH 3T3 STAT1-luciferase reporter, IFN-gamma, luminescence; at 5.5 µM; hits give high values; 100% = IFN-gamma alone, no compound

| Structure (SMILES) | activation (% of control) |
| --- | --- |
| CC(C)(C)NC(=O)NC(=O)COC(=O)Cc1c(F)cccc1Cl | 113% |
| Cc1ccc2nc(SCc3cn4c(C)cc(C)nc4n3)[nH]c2c1 | 96.4% |
| O=C(c1cccc(C(=O)N2CCc3ccccc32)n1)N1CCc2ccccc21 | 95.1% |
| O=C(CN1C(=O)c2cccc3cccc(c23)C1=O)N1CCCCC1 | 89.3% |
| O=S(=O)(c1cccc(C(F)(F)F)c1)N1CCN(c2cnccn2)CC1 | 108% |
| N/C(=N\OC(=O)CCC1CCCCC1)c1ccccn1 | 130% (active) |
| Cc1cc(C)cc(C(=O)NC2C(=O)N3C(C(=O)O)=C(CSc4nnc(C)s4)CSC23)c1 (stereo not given) | 93.1% |
| Fc1ccc2nc(Nc3nc4c(s3)CCCC4)sc2c1 | 162% (active) |
| COc1ccc2nc(Nc3nc4ccc(NC(C)=O)cc4s3)sc2c1 | 109% |
| Cn1nnc2cc(C(=O)NCCC3=CCCCC3)ccc21 | 153% (active) |
| Cc1ccccc1-c1nc(C#N)c(NCc2ccco2)o1 | 98.1% |
| N#Cc1c(NC(=O)C2CCCO2)sc2c1CCCCC2 (stereo not given) | 139% (active) |
| O=c1c2c(ncn1Cc1ccccc1)nc1n2CCC1 | 96.7% |
| COc1ccc(C2Nc3ccccc3C(=O)N2c2ccc(F)cc2)cc1Cn1nnc2ccccc21 (stereo not given) | 103% |
| CCNC(=S)NNC(=O)C1CCN(Cc2ccccc2)CC1 | 90.4% |
| COc1ccc2oc(-c3cccc(NC(=O)CSc4ccc(Cl)cc4)c3)nc2c1 | 163% (active) |
| O=C(COC(=O)c1ccccc1C(=O)c1ccccc1)c1ccco1 | 103% |
| CN1CCN(S(=O)(=O)c2ccc(NC(=O)c3ccco3)cc2)CC1 | 98.8% |
| Cc1ccc(-n2c(SCC(=O)N3c4ccccc4Sc4ccccc43)nnc2-c2ccncc2)cc1 | 109% |
| CCNc1nc(NC(C)C)nc(N2CC(=O)N(CC(=O)OCC)C2=N)n1 | 93.2% |
| COC1=CCC2([N+](=O)[O-])CN(CC(=O)O)CC1([N+](=O)[O-])C2 (stereo not given) | 106% |
| Cn1c(=O)c2c(ncn2CC(=O)N/N=C/c2cn[nH]c2-c2ccc(F)cc2)n(C)c1=O | 109% |

| Structure (SMILES) | activation (% of control) |
| --- | --- |
| Cc1nc2nc[nH]n2c(=O)c1C/C=C/c1ccccc1 | 102% |
| O=C(Nc1nc2ccccc2s1)c1ccc2c(c1)OCO2 | 130% (active) |
| CN1C=CC=C/C1=C1\SC(=S)N(Cc2ccccc2)C1=O | 104% |
| N/C(=N\OC(=O)c1ccc([N+](=O)[O-])cc1)c1ccccn1 | 81.4% |
| Cc1ccccc1Nc1nc(N)nc(CSc2ccccc2)n1 | 183% (active) |
| O=C(N/N=C/c1ccc2c(c1)OCO2)c1ccc(Cn2cc([N+](=O)[O-])cn2)o1 | 109% |
| Clc1ccc(-c2nnc(SCc3nc4ccccc4s3)o2)cc1 | 122% |
| c1ccc(CN2CCC(N=C3NN=C(c4ccc5c(c4)OCCO5)CS3)CC2)cc1 | 114% |
| CCc1ccc(NC(=O)N2CCN(c3ccccc3)CC2)cc1 | 109% |
| Cc1noc(NS(=O)(=O)c2ccc(N/C=C/C(=O)c3ccccc3)cc2)c1C | 113% |
| COc1ccc2ccccc2c1CNc1nnnn1C | 99.2% |
| Cc1occc1C(=O)Nc1nnc(C2CCCCC2)s1 | 107% |
| Cc1cccc(OC(=O)c2sc3ncn(C)c(=O)c3c2C)c1 | 134% (active) |
| O=C(Nc1ccn(Cc2ccccc2)n1)c1cccc(F)c1 | 131% (active) |
| COc1ccc(-c2csc(NC(=O)COC(=O)Cc3ccc(Cl)cc3Cl)n2)cc1 | 112% |
| COc1cccc(/C=N/NC(=O)C(=O)N2CCCC2)c1 | 99% |
| Cc1cccc(-n2c(O)c(C=Nc3ccccc3N)c(=O)[nH]c2=O)c1 | 156% (active) |
| Cc1cc(C)nc(NNC2=CC(=O)CC(C)(C)C2)n1 | 115% |
| Cc1cccc2c1N(CCOc1ccccc1)C(=O)C2=O | 99% |
| CCOC(=O)/C=c1\s/c(=C\c2ccc(C#N)cc2)c(=O)n1CC(=O)Nc1cccc(C)c1C | 102% |
| Cc1cccc(-c2noc(-c3ccc(F)cc3)n2)c1 | 152% (active) |
| CN(c1ccc(C(=O)NCCC2=CCCCC2)cc1)S(C)(=O)=O | 158% (active) |

| Structure (SMILES) | activation (% of control) |
| --- | --- |
| CC1CCN(C(=S)c2ccc(-c3ccc(Cl)cc3Cl)o2)CC1 | 85.7% |
| O=C(CSc1ccccc1)Nc1ccc(NC(=O)c2ccco2)cc1 | 109% |
| Cc1nn(C)c(C)c1Sc1ccccc1N | 99.2% |
| c1ccc(-n2ncc3c(N4CCCC4)ncnc32)cc1 | 115% |
| COc1cccc(OCC(=O)NNC(=O)c2cnccn2)c1 | 98.7% |
| CCC(=O)Nc1ccc(C(=O)Nc2cc(C)on2)cc1 | 107% |
| CC1CN(/C=C/C(=O)C(F)(F)F)CC(C)O1 (stereo not given) | 95.8% |
| Cn1c(SCc2c(F)cccc2Cl)nnc1-c1cnccn1 | 130% (active) |
| O=C1NC(c2ccc(-c3ccccc3[N+](=O)[O-])o2)C(C(=O)c2ccc(Cl)cc2)C(O)(C(F)(F)F)N1 (stereo not given) | 102% |
| COc1ccc(Br)cc1C(=O)Nc1cccc(C)c1C | 95.7% |
| NS(=O)(=O)c1ccc(NC(=O)COC(=O)c2ccc(Cl)nc2)cc1 | 103% |
| COc1ccc(/C=N/NC(=O)Nc2ccc3nsnc3c2)c(OC)c1 | 114% |
| COc1ccc(CNC(=O)CN2CCC(n3nnc4cc(F)ccc43)CC2)cc1 | 88.1% |
| Cc1ccc(-c2cn3cc(C)ccc3n2)cc1 | 12.9% |
| CCNC(=S)N1CCC(c2nc3cc(C)c(C)cc3[nH]2)CC1 | 96.7% |
| CCc1ccc(CN(C)C(=O)CCc2nnc(-c3ccc(-c4ccccc4)cc3)o2)nc1 | 93.4% |
| CCC(=O)Nc1ccc(C(=O)N2CCN(C(=O)c3ccco3)CC2)cc1 | 99.8% |
| ClC1(Cl)CC1CSc1ncn[nH]1 (stereo not given) | 102% |
| CCn1nnnc1SCC(=O)c1ccc(C)cc1C | 145% (active) |
| CSc1ccc(C#N)cc1NC(=O)c1cccc(Cl)c1 | 106% |
| CCOc1cc2[nH]c(=O)n(Cc3ccc(C(=O)NCCCN4CCCC4=O)cc3)c(=O)c2cc1OCC | 92.1% |
| O=C(/C=C/c1cccs1)NCc1cccnc1 | 101% |

| Structure (SMILES) | activation (% of control) |
| --- | --- |
| Cc1cc(C)c(C#N)c(N2CCC(C(N)=O)CC2)n1 | 98.4% |
| COc1ccc(NC(=O)CN2C(=O)C(c3ccccc3)=NC23CCCCCC3)cc1OC | 104% |
| CCOn1c(=O)c(=O)n(O)c2ccccc21 | 95.6% |
| CN(CCC1CCOCC1)Cc1cn[nH]c1-c1ccc(-c2ccccc2)cc1 | 115% |
| COc1ccccc1-c1cc(C(=O)N2CCCCC2)no1 | 164% (active) |
| O=c1c(-c2ccccc2)coc2c(CN3CCOCC3)c(O)ccc12 | 100% |
| O=C(NCCc1ccccc1)c1ccc(OCCOc2ccccc2)cc1 | 109% |
| COc1ccc(-n2cnc3cc(C(=O)NC4CCCC4)ccc32)cc1 | 110% |
| CC(=O)NCC(=O)N1CCCC(C(=O)c2ccc3c4c(cccc24)CC3)C1 (stereo not given) | 99.2% |
| Cn1c(=O)n(Cc2ccco2)c(=N)c2c3c(sc21)CCCC3 | 103% |
| COc1ccc(-c2noc(CSc3ccc(C)cc3)n2)cc1 | 102% |
| CCc1ccc(/C=C2\SC(N3CCOCC3)=NC2=O)cc1 | 103% |
| Cc1ccc(C(=O)Nc2ccc(C)c(S(=O)(=O)N(C)C)c2)s1 | 141% (active) |
| COC(=O)CCC(=O)N1CCCC(CO)(Cc2ccccc2)C1 (stereo not given) | 146% (active) |
| O=C(COC(=O)/C=C/c1nc2ccccc2s1)Nc1ccccc1Oc1ccccc1 | 95.5% |
| Cc1ccc2nc3n(c(=O)c2c1)CCC3 | 106% |
| C/C(=C/C(=O)N1CCN(C)CC1)C(=O)O | 88.6% |
| COc1ccc(-n2c(C)nn(CC3CC3)c2=O)cc1 | 97.8% |
| Cc1cc(C)nc(N2CCC(C(=O)Nc3ccc4c(c3)OCCO4)CC2)n1 | 101% |
| CNC(=O)NC(=O)CSc1nnc(-c2ccc(F)cc2)n1CC1CCCO1 (stereo not given) | 103% |
| COc1ccccc1NC(=O)C1=C(C)NC(=O)NC1c1ccc(C)s1 (stereo not given) | 99.8% |
| COC(=O)C1=CN(Cc2ccc(OC)c(OC)c2)C=C(C(=O)OC)C1c1cccs1 | 45.2% |

| Structure (SMILES) | activation (% of control) |
| --- | --- |
| O=C(Cn1c(-c2cncs2)nc2ccccc21)NC1CCCC1 | 103% |
| CC1(C)CC(=O)C2=C(C1)Nc1cc(C(=O)c3ccccc3)ccc1NC2c1ccccn1 (stereo not given) | 104% |
| CCc1cc2c(=O)c(-c3ccc(F)cc3)c(C(F)(F)F)oc2cc1OCC(=O)O | 97.7% |
| CCC(=O)Nc1c(C)n[nH]c1C | 102% |
| c1ccc(CN=C2Nc3ccccc3CS2)nc1 | 135% (active) |
| COC(=O)c1sccc1NC(=O)c1csc2c1CCCC2 | 106% |
| N/C(=N\OC(=O)N1c2ccccc2Sc2ccccc21)c1ccc(Br)cc1 | 92.7% |
| C=CCn1c(COc2ccc(F)cc2)nnc1SCC(=O)Nc1cccc(S(N)(=O)=O)c1 | 97.8% |
| COc1ccc(-c2cc(C(=O)NCCCn3ccnc3)no2)cc1 | 110% |
| Cc1ccc(-c2nn(-c3ccccc3)cc2C(=O)Nc2cccc(S(=O)(=O)N3CCOCC3)c2)cc1 | 102% |
| CCOc1ccc2nc(/N=C/c3nc(-c4ccccc4)oc3O)sc2c1 | 104% |
| CC(C)C(c1nnnn1C(C)(C)C)N1CCN(Cc2cccnc2)CC1 (stereo not given) | 98.8% |
| CC(=O)Cc1nsc(NC(=O)c2csc3c2CCCC3)n1 | 102% |
| Cc1noc(C)c1/C=N/Nc1ccc2ccccc2n1 | 157% (active) |
| COc1ccc(OCc2ccc(-c3nc4ccccc4c(=O)n3N)o2)cc1 | 127% |
| COc1cc(C(=O)N2C(=O)c3cccc(N)c3C2=O)cc(OC)c1OC | 104% |
| CCN(CC)C(=O)C(=O)Nc1cccc(Br)c1 | 129% (active) |
| COc1ccc(-n2ncc3c(N4CCc5ccccc54)ncnc32)cc1 | 137% (active) |
| Cc1cc(-c2n[nH]c(=S)n2-c2ccc(C)c(C)c2)no1 | 90.1% |
| COc1cc(C(=O)N[C@@H](C)C(=O)NCc2ccco2)cc(OC)c1OC | 102% |
| COc1ccc(-n2c(C)nc3c(cnn3-c3ccccc3)c2=O)cc1 | 88.7% |
| Cc1cccc(N2CCN(S(=O)(=O)c3ccc4[nH]c(=O)c(=O)[nH]c4c3)CC2C)c1 (stereo not given) | 99.2% |
